Assay [1] concerns the target Glutathione peroxidase 1 (Homo sapiens) (UniProt P07203). The assay can be described thus: Primary qHTS Assay for Inhibitors of Recombinant Selenoprotein Glutathione Peroxidase 1 (GPX1) (AID 1845191). Further: nearly all actives have a fitted effect of over 65% in size. The method, boiled down:
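GR-coupled assay: compounds preincubated 30 min at room temperature with GPX1, then reaction started with CHP; final 10 nM GPX1, 1 mM GSH, 0.5 mM CHP, 0.5 mM NADPH, 100 nM GR, 0.01% BSA, pH 7.5 Tris buffer. NADPH fluorescence (340/450 nm) read at 0 and 15 min.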
Background: Quantitative high-throughput screening tests each substance at several concentrations.

Assay [2] has as its target Phospholipid hydroperoxide glutathione peroxidase GPX4 (Homo sapiens) (UniProt P36969). The experiment in a line: Primary qHTS Assay for Inhibitors of Recombinant Selenoprotein Glutathione Peroxidase 4 (GPX4) (AID 1845192). Further: nearly all actives have a fitted effect of over 65% in size. The method, boiled down:
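GR-coupled assay: recombinant GPX4 preincubated 30 min with compound at room temperature; final 200 nM GPX4, 1 mM GSH, 0.5 mM cumene hydroperoxide, 0.5 mM NADPH, 100 nM GR, 0.01% BSA, pH 7.5 Tris. NADPH fluorescence (340/450 nm) read at 0 and 15 min.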

In assay [3] the target is Luciferin 4-monooxygenase (Photinus pyralis) (UniProt P08659). The assay can be described thus: Primary firefly luciferase (FLuc) qHTS assay for identification of artifact compounds. (AID 1845220). Further: nearly all actives have a fitted effect of over 60% in size. The conditions noted are these: outcome: dose series up to 54.1 µM unless noted. The method, boiled down: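 Enzymatic FLuc inhibition assay: compounds pre-exposed to luciferin/ATP (10 uM each) for 15 min, then purified P. pyralis enzyme at 10 nM added. Read-out: luminescence at 5 min.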

Assay [4] deals with Nanoluciferase (engineered Oplophorus gracilirostris luciferase). The experiment in a line: Primary Nanoluciferase (NLuc) qHTS assay for identification of artifact compounds. (AID 1845222).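 Further: NLuc secreted into diluted conditioned medium of S16 cells; series mostly up to about 54 µM.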 The method, boiled down: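 S16 cell supernatant NLuc, 1:55; cpds qHTS; 15 min RT dark; Nano-Glo substrate 1:100, 5 min; luminescence; Hill fit of % inhibition.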
A short description of assay [5]: Primary redox qHTS assay for identification of artifact compounds. (AID 1845223). The method, boiled down:
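Amplex Red (25 uM) and HRP (250 mU/mL) in HBSS, with compounds for 15 min, then 250 uM DTT for 30 min, room temperature, dark. Fluorescence 525/598 nm read; normalized to DMSO and 10 uM DA3003; Hill fit.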

Assay [6] in a line: Quantitative High-Throughput drug screen in 47 multiple myeloma cell lines against the NCATS MIPE library collection: Delta47_JCRB cell viability assay (AID 1918925; further: nearly all actives have a fitted effect of over 45% in size; further: potency means the concentration at half of the fitted maximal effect). The method, boiled down:
(§1)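 qHTS of the MIPE 4.0 collection: 500 myeloma cells/well, 48 h drug exposure at 37C in 5% CO2, then CellTiter-Glo for 5 min at room temperature before luminescence reading.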

The nature of assay [7]: Quantitative High-Throughput drug screen in 47 multiple myeloma cell lines against the NCATS MIPE library collection: EJM_DSMZ cell viability assay (AID 1918926; further: nearly all actives have a fitted effect of over 30% in size; further: potency means the concentration at half of the fitted maximal effect). In outline:
as §1

Assay [8] in a line: Quantitative High-Throughput drug screen in 47 multiple myeloma cell lines against the NCATS MIPE library collection: AMO1_DSMZ cell viability assay (AID 1918927; further: nearly all actives have a fitted effect of over 30% in size; further: potency means the concentration at half of the fitted maximal effect). In outline:
as §1

Assay [9] is described as follows: Quantitative High-Throughput drug screen in 47 multiple myeloma cell lines against the NCATS MIPE library collection: ARP1_JJKsccF8 cell viability assay (AID 1918928; further: nearly all actives have a fitted effect of over 40% in size; further: potency means the concentration at half of the fitted maximal effect). In outline:
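Myeloma cells at 500 per well in 1536-well format treated with MIPE 4.0 library by pin transfer for 48 h at 37C, 5% CO2. Viability from ATP luminescence (CellTiter-Glo), normalized to DMSO (100%) and media-only (0%) wells.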

Assay [10] in a line: Quantitative High-Throughput drug screen in 47 multiple myeloma cell lines against the NCATS MIPE library collection: ARD_JJKsccE7 cell viability assay (AID 1918929; further: potency means the concentration at half of the fitted maximal effect). The method, boiled down:
as §1

The nature of assay [11]: Quantitative High-Throughput drug screen in 47 multiple myeloma cell lines against the NCATS MIPE library collection: Karpas620_DSMZ cell viability assay (AID 1918959). Further: nearly all actives have a fitted effect of over 30% in size. Further: potency means the concentration at half of the fitted maximal effect. The method, boiled down: (§2)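 Myeloma cell lines, 500 cells per well, exposed to MIPE 4.0 library compounds for 48 h at 37C, 5% CO2. Viability from ATP by CellTiter-Glo luminescence; normalised to DMSO (100%) and media-only (0%) wells.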

Assay [12] can be described thus: Quantitative High-Throughput drug screen in 47 multiple myeloma cell lines against the NCATS MIPE library collection: FR4_PLB cell viability assay (AID 1918924; further: nearly all actives have a fitted effect of over 35% in size; further: potency means the concentration at half of the fitted maximal effect). In outline:
as §2

Records with an inconclusive call do not appear. The source made the active and inactive calls. The call rests on the fitted dose curve; in most records, active means well fitted curve in the direction sought with a large enough effect; inconclusive means small, poorly fitted or top-dose-only effect, or another doubt; inactive means no such curve, though single readings can be large; an effect the other way counts as inactive or inconclusive.

Glutathione peroxidase 1 (Homo sapiens), sequence (P07203 whole entry, looked up): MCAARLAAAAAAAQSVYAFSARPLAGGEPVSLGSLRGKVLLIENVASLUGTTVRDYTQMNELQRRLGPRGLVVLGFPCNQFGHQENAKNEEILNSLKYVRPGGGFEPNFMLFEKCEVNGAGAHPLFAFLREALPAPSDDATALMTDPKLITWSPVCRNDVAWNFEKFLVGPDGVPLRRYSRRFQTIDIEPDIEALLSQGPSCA
Phospholipid hydroperoxide glutathione peroxidase GPX4 (Homo sapiens), sequence (P36969 whole entry, looked up): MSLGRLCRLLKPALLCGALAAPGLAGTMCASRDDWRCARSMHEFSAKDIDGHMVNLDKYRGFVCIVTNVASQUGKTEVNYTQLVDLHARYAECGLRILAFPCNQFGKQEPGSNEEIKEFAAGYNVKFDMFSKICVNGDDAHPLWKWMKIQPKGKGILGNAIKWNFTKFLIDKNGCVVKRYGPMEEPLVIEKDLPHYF

On to `CCN1CCN(C(=O)Cc2ccc(Nc3ncc(F)c(Nc4ccc(C(=O)Nc5ccccc5Cl)cc4)n3)cc2)CC1`, for which the Potency result in assay [1] and in [2] was “inactive” throughout. The result in assay [3], in assay [4] and in [5] was inactive. Besides, the Potency was 1.32 µM (active) in assay [6]; 8.33 µM (active) in assay [7]; 1050 nM (active) in assay [8]; 3.72 µM (active) in [9]; 743 nM (active) in assay [10]; 1.87 µM (active) in assay [11].
Regarding `O=C(Nc1ccncc1)C(=O)c1cn(Cc2ccc(Cl)cc2)c2ccccc12`, the Potency result in [1] and in assay [2] was “inactive” in each case. Moreover, the Potency in [12] is 0.0166 µM (active); in assay [6], 0.0166 µM (active); in assay [7] it was 3.72 µM (active); in assay [8], 16.6 nM (active); in assay [9] it was 0.0743 µM (active); in [10] it was 41.8 nM (active).
In the case of `NC1=NC(=O)N2CC12` (stereo not given), the Potency result in assay [1], in [2], in assay [7] and in [9] was “inactive” throughout. Besides, the Potency in [6] was 10.5 µM (active); in [8] it was 13200 nM (active); in assay [11], 9.35 µM (active).
On to `Clc1ccccc1C(c1ccccc1)(c1ccccc1)n1cccn1`, for which the Potency entry in assay [1], in assay [2], in [12], in assay [6] and in assay [11] was “inactive” each time.
Turning to `O=c1cccc2n1CC1CNC[C@H]2C1`, the Potency result in assay [1], in [2], in assay [12] and in assay [7] was “inactive” in each case. Also, the Potency in [8] is 13200 nM (active); in assay [11], 13.2 µM (active).
Consider `Cc1ccccc1-n1c(Cn2cnc3c(N)ncnc32)nc2cccc(C)c2c1=O`, for which the Potency result in [1] and in assay [2] was “inactive” each time. For the same compound, the call in [3], in [4] and in assay [5] was inactive. Moreover, the Potency was 6.62 µM (active) in assay [12]; 0.105 µM (active) in assay [6]; 4.18 µM (active) in assay [7]; 833 nM (active) in assay [8]; 0.132 µM (active) in assay [9]; 4.18 µM (active) in [11].
On to `C=CCC1=C(C)C(OC(=O)C2C(C=C(C)C)C2(C)C)CC1=O` (stereo not given), for which the Potency result in [1] and in assay [2] was “inactive” throughout.
In the case of `CC(C)[C@]12O[C@H]1[C@@H]1O[C@]13[C@]1(O[C@H]1C[C@H]1C4=C(CC[C@@]13C)C(=O)OC4)[C@@H]2O`, the Potency result in assay [1] and in [2] was “inactive” throughout. In addition, the call in assay [3], in assay [4] and in [5] was inactive.
With `Cc1c(C(=O)Nc2cccc(C(F)(F)F)c2)cc(-c2ccccc2)n1CCCN1CCOCC1`, the Potency result in [1] and in assay [2] was “inactive” in each case. In addition, the compound was called inactive in [3], in assay [4] and in [5]. The Potency in assay [12] is 23.5 µM (active); in assay [6] it was 16.6 µM (active); in assay [7], 18.7 µM (active); in assay [8], 8330 nM (active); in assay [9] it was 20.9 µM (active); in assay [10], 5900 nM (active). Also, the Potency in assay [11] was 16.6 µM (active).
As to `C1CCC(NC2CCCCC2)CC1`, the Potency entry in assay [1] and in assay [2] was “inactive” throughout.
Consider `C/C=C(/C)C(=O)O[C@H]1C(C)=C2[C@H]([C@@H]1OC(=O)CCCCCCC)[C@@](C)(OC(C)=O)C[C@H](OC(=O)CCC)[C@@]1(O)[C@H]2OC(=O)[C@@]1(C)O`, for which the Potency result in [1] and in assay [2] was “inactive” each time. In addition, the compound was called inactive in [3], in assay [4] and in assay [5].
Take `C[C@]12CC[C@@H]3[C@@H](CCC4=CC(=O)CC[C@@H]43)[C@@H]1CC[C@@H]2OC(=O)CCc1ccccc1`: the Potency entry in [1], in [2], in [12], in [8] and in [11] was “inactive” each time.
Take `O=c1[nH]c2ccc(Cl)cc2c(N[C@@H]2CN3CCC2CC3)c1-c1nc2ccccc2[nH]1`: the Potency result in [1] and in [2] was “inactive” throughout. Moreover, the compound was classed as inactive in assay [3], in assay [4] and in [5]. The Potency was 0.0935 µM (active) in assay [6]; 0.418 µM (active) in [7]; 74.3 nM (active) in assay [8]; 2.64 µM (active) in assay [9]; 935 nM (active) in assay [10]; 5.9 µM (active) in assay [11].
As to `CC(C)N(CCNC(=O)CN1CCCC1=O)C(C)C`, the Potency result in [1], in [2], in [6], in [7], in assay [8] and in assay [9] was “inactive” in each case. In addition, the Potency entry in [10] and in assay [11] was “inactive” each time. Besides, the call in assay [3], in assay [4] and in [5] was inactive.
Turning to `CCc1c(C(=O)C(N)=O)c2c(OCC(=O)O)cccc2n1Cc1ccccc1`, the Potency result in assay [1], in assay [2], in assay [12], in [6], in assay [7] and in assay [8] was “inactive” throughout. In addition, in [11], the Potency result was “inactive”. For the same compound, the compound was called inactive in [3], in assay [4] and in assay [5].
As to `O=C(Oc1ccc([N+](=O)[O-])cc1)N1CCN(Cc2cccc(Oc3ccccc3)c2)CC1`, the Potency entry in [1], in [2], in assay [12], in assay [7], in assay [8] and in assay [9] was “inactive” throughout. For the same compound, the compound was classed as inactive in assay [3], in assay [4] and in assay [5].
Consider `CC(=Cc1csc(C)n1)[C@@H]1C[C@H]2O[C@]2(C)CCC[C@H](C)[C@@H](O)[C@@H](C)C(=O)C(C)(C)[C@@H](O)CC(=O)O1`, for which the Potency entry in assay [6], in assay [7] and in assay [9] was “inactive” in each case. Further, in [8], the Potency was 1 nM (active).
As for `CN1[C@H]2CC(O)C[C@H]1[C@H]1O[C@H]12` (stereo not given in full), the Potency in [6] was 9.35 µM (active); in assay [7], 20.9 µM (active); in assay [9], 20.9 µM (active). The Potency entry in assay [8] and in [11] was “inactive” each time.
On to `CC(C)N[C@@H]1CCn2c(=O)[nH]c3cccc(c32)[C@@H]1O`, for which the Potency was 14.8 µM (active) in assay [6]; 14.8 µM (active) in assay [7]; 5900 nM (active) in assay [8]; 11.8 µM (active) in assay [9]; 5.26 µM (active) in assay [11].
Regarding `C[C@H]([C@H](O)CCC(C)(C)O)[C@H]1CC[C@@]2(O)C3=CC(=O)[C@@H]4C[C@@H](O)[C@@H](O)C[C@]4(C)[C@@H]3CC[C@]12C`, the Potency entry in [6], in assay [7], in assay [10] and in assay [11] was “inactive” each time.
Take `C=C[C@@H]1CN2CCC1C[C@H]2[C@H](O)c1ccnc2ccccc12` (stereo not given in full): in assay [12], the Potency was 18.7 µM (active). The Potency result in assay [8], in assay [10] and in assay [11] was “inactive” throughout.
In the case of `C[C@@]12OC(=O)[C@]1([C@@H](O)[C@@H]1C=CCCC1)NC(=O)[C@H]2CCCl`, the Potency was 0.0187 µM (active) in assay [7]; 11.8 nM (active) in assay [8]; 0.0105 µM (active) in assay [9]; 1 nM (active) in assay [10]; 0.0093 µM (active) in [11].
Consider `C[C@@H]1CC[C@H]2[C@@H](C)C(=O)O[C@@H]3O[C@@]4(C)CC[C@H]1[C@]32OO4`, for which the Potency entry in assay [7] and in assay [10] was “inactive” in each case. Besides, the Potency was 0.332 µM (active) in [9] and 5.9 µM (active) in assay [11].
As for `COC1=CC(C)=C[C@@H](C)[C@@H](O)[C@@H](C)CC(C)=CC=C[C@H](OC)[C@H]([C@@H](C)[C@@H](O)[C@H](C)[C@@]2(O)C[C@@H](O)[C@H](C)[C@@H](C(C)C)O2)OC1=O`, the Potency in assay [6] was 0.0187 µM (active); in [7], 18.7 µM (active); in assay [8], 1 nM (active); in assay [11], 14.8 µM (active).

For the origin of these results see PubChem BioAssay (NCATS).
